The sample as a whole holds a higher share of hits than the screen did.
FBPA Giardia inh: qHTS Assay for Inhibitors of Fructose-1,6-bisphosphate Aldolase from Giardia Lamblia; purified Giardia FBPA; A8B2U2; AID 2451, 2010; Potency, µM (series often up to 59.6 µM), for the others: at the top dose activity, negative = inhibition, actives largely listed as inhibitors; actives 0.71% (n = 290,000); further: potency means the concentration at half of the fitted maximal effect; on the % scale 0 is the no-effect control and ±100 the full control effect; nearly all actives have a fitted effect of over 55% in size
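40 nM FBPA preincubated 10 min at RT with compound (up to 57.5 uM final), then substrate plus GAPDH/TPI/NAD/arsenate coupling and diaphorase/resazurin added. Fluorescence read after 20 min at RT, 525/598 nm.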
LmPK inhibitor: qHTS Assay for Inhibitors of Leishmania Mexicana Pyruvate Kinase (LmPK) | purified LmPK, Kinase-Glo ATP luminescence, 1 h | Potency, µM (series often up to 57.5 µM), without a hit: at the highest dose activity change, negative = inhibition, most hits filed as inhibitors | actives 0.37% (n = 290,000) | Q27686; further: potency means the concentration at half of the fitted maximal effect; on the % scale 0 is the no-effect control and ±100 the full control effect
Target sequence (Q27686 whole entry, looked up): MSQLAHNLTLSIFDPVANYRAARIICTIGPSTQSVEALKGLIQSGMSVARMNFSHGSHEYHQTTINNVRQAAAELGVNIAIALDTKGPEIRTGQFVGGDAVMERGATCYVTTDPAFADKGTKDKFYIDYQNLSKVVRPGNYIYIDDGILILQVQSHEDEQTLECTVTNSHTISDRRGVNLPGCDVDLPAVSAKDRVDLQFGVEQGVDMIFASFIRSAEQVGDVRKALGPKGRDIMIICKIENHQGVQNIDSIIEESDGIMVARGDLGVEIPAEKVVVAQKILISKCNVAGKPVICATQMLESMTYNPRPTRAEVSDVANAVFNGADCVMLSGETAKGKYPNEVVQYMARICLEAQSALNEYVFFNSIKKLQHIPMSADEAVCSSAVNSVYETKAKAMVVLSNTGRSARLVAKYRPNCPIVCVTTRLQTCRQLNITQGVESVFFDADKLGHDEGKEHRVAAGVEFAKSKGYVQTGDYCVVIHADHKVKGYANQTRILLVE
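Purified LmPK (0.1 nM) with 0.5 mM PEP and 0.1 mM ADP in imidazole buffer pH 7.2 with MgCl2/KCl, 1 h at room temperature. ATP formed was read by luciferase luminescence and normalized to no-enzyme and uninhibited controls.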
CHX counter: Cycloheximide Counterscreen for Small Molecule Inhibitors of Shiga Toxin; max response, %; cell reporter, cycloheximide protein synthesis inhibition counterscreen; actives 12% (n = 300,000); in the data active means max response mostly above about 13%, no sharp cut-off; inactive means mostly below about 14%; further: read at 38.3 µM for the half of the compounds with a filed dose; 0% is about no effect
Tb PYK inh: qHTS of Trypanosoma Brucei Inhibitors; Potency, µM (doses to about 76.8 µM), for inactives: at the top dose activity, negative = inhibition, actives largely listed as inhibitors; TbPYK enzyme, Kinase-Glo Plus ATP luminescence, 45 min; pyruvate kinase (Trypanosoma brucei), Q57TT1; AID 624173, 2012; actives 0.12% (n = 410,000); further: potency means the concentration at half of the fitted maximal effect; on the % scale 0 is the no-effect control and ±100 the full control effect; nearly all actives have a fitted effect of over 50% in size
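Screened from lowest to highest concentration, compounds were pinned into TbPYK/substrate mixtures, and ADP (130 uM final) was added. Plates sat at room temperature for 45 min prior to Kinase-Glo Plus detection by luminescence.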
Shiga toxin inh: A qHTS for Small Molecule Inhibitors of Shiga Toxin; Vero cells, Shiga toxin protein synthesis inhibition reporter; actives 9.2% (n = 290,000); inhibition, % at 38.7 µM; in the data active means inhibition mostly above about 28%, no sharp cut-off; inactive means mostly below about 43%; further: 0% is about no effect
Sm TGR block: qHTS Assay for the Inhibitors of Schistosoma Mansoni Peroxiredoxins | Schistosoma mansoni thioredoxin glutathione reductase (TGR), Q962Y6 | purified TGR, DTNB reduction, TNB absorbance 405 nm | Potency, µM (highest dose often 114 µM), without a hit: top-dose activity change, negative = inhibition, actives largely listed as inhibitors | actives 3% (n = 360,000); further: potency means the concentration at half of the fitted maximal effect; on the % scale 0 is the no-effect control and ±100 the full control effect; nearly all actives have a fitted effect of over 60% in size
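First, TGR (20 nM dispensed) and NADPH were mixed with compound. Second, a 15 min room-temperature incubation followed. Third, further NADPH and then DTNB were added to start the reaction. Finally, TNB absorbance was monitored kinetically.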
* marks the source's active call; other numbers are inactive results; ? = inconclusive; . = no result shown; [ ] = another dose, or the depositor's remark. Unless noted, the call rests on the fitted dose curve; in most records, active means well fitted curve in the direction sought with a large enough effect; inconclusive means small, poorly fitted or top-dose-only effect, or another doubt; inactive means no such curve, though single readings can be large; an effect the other way counts as inactive or inconclusive.

SMILES	FBPA Giardia inh	LmPK inhibitor	CHX counter	Tb PYK inh	Shiga toxin inh	Sm TGR block
CC(C)(C)c1ccc(S(=O)(=O)/N=C2\C=C(NS(=O)(=O)c3ccccc3)C(=O)c3ccccc32)cc1	?	-2%	0	-20%	-6	-27%
COc1ccc(-n2nc3c(c2NC(=O)c2ccc(Br)o2)CS(=O)(=O)C3)cc1	3%	4%	-1	0%	-20	35µM*
COCCn1nnnc1C(c1cc2c(C)cc(C)cc2[nH]c1=O)N1CCCCCC1 (stereo not drawn)	9%	-4%	5	-22%	3	13µM*
CC(=O)Nc1cccc(NC(=O)C2C3C=CC(C3)C2C(=O)O)c1 (stereo not drawn)	11%	-2%	-1	4%	30	-20%
CNc1ncc(C(=O)c2ccc(Cl)cc2)s1	-1%	2%	35*	6%	69*	-19%
Cc1ccc(-c2cc(C(F)(F)F)n3ncc(-c4ccc(Cl)cc4)c3n2)cc1	.	.	.	-7%	.	5%
Cc1ccc(Cn2ccc(C3CC3)n2)cc1	2%	1%	62*	1%	52	-2%
C/C(=N\NC(=O)c1ccccc1)c1cccc(Br)c1	-6%	-8%	48*	-15%	124*	4%
Cc1nc(SCC(=O)Nc2ccc(Cl)cc2C(F)(F)F)[nH]c(=O)c1Cc1ccccc1	.	.	.	7%	.	-1%
Cc1cccc(NC(=O)c2cc(=O)c3ccccc3o2)n1	1%	-2%	24*	0%	56	11%
COCCN(C(=O)COC(=O)/C=C/c1cccc(C(F)(F)F)c1)c1c(N)n(CC(C)C)c(=O)[nH]c1=O	.	.	.	4%	.	.
COc1ccc2nc(NNC(=O)C3COc4ccccc4O3)sc2c1 (stereo not drawn)	13%	4%	13*	-15%	55*	-6%
COc1ccc(CCNc2nc3ccccc3c3nc(-c4cccc(C)c4)nn23)cc1OC	.	.	.	1%	.	-4%
COCC(=O)n1nc(-c2ccccc2)nc1NCc1ccc(N(C)C)cc1	-1%	2%	38*	-9%	65*	7%
CCOc1ccc(CC(=O)N2CCc3cc(OC)c(OC)cc3C2COc2ccc3c(C)cc(=O)oc3c2)cc1 (stereo not drawn)	.	.	.	-4%	.	16%
COc1ccc(NC(=O)c2[nH]c(C)c(C(C)=O)c2C)cc1Cl	?	-2%	60*	-28%	56	0%
Cc1cccc2sc(N(Cc3cccnc3)C(=O)C3CCCCC3)nc12	.	.	.	-1%	.	14%
CC(C)(C)c1ccc(C(=O)Nc2ccc(Cl)cc2)cc1	8%	2%	43*	-13%	101*	-5%
O=C(O)CCC/C=C\CC1C2CCC(O2)C1CNNC(=O)Nc1ccccc1 (stereo not drawn)	1%	.	.	.	.	.
CCOC(=O)C(SP(=S)(OC)OC)c1ccccc1 (stereo not drawn)	-6%	.	6	.	2	.
Clc1ccc(-c2nc(/C=N/N3CCOCC3)c3ccccn23)cc1	-17%	4%	30*	6%	63	45µM*
COc1ccc(C2c3c(n(C)c4ccccc34)C(=O)N2CC(=O)Nc2cccc(F)c2)cc1 (stereo not drawn)	.	.	.	1%[15.4 µM]	.	-4%
CC(C)(C)CN1CCNC(=O)C1CC(=O)NCCc1ccccc1F (stereo not drawn)	-18%	10%	3	-4%	26	50µM*
Fc1ccc(CNc2nc(-c3ccccc3)cc(C(F)(F)F)n2)cc1	.	.	.	3%	.	7%
COc1cccc(/C=N/Nc2ccnc(=O)[nH]2)c1O	-10%	-10%	26*	-12%	56*	2%
OC1CCCN(C(=S)Nc2ccc(SC(F)F)cc2)C1 (stereo not drawn)	-4%	0%	27*	-4%	34*	-2%
Cc1cc(Br)ccc1NC(=O)C1CCN(S(=O)(=O)c2cccc3nsnc23)CC1	.	.	.	4%	.	-6%
Cc1cccc(NC(=O)c2ccc3c(c2)OCCO3)c1	4%	-22%	31	19%	41*	48%
CCOC(=O)N1CCN(C(=O)CSCc2ccccc2)CC1	1%	1%	35*	-6%	22	2%

Compound activity as filed in PubChem.
